# Experimental data reported in the supplement of paper PMC8728848.
# This is one part of a sample in which the strongest signals are shown more often than they occur.
# Tests used:
# Assay in all cases: glycan array binding signal (z-score within array); higher = stronger binding
# Conditions in all cases: glycan notation: IUPAC condensed, linker removed
# [1] = tested on: Neu5Ac(a2-6)Gal(b1-4)GlcNAc(b1-6)[Gal(b1-3)GlcNAc(b1-3)]Gal(b1-4)Glc
# How it was run: (§1)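 From the Consortium for Functional Glycomics database, 3228 arrays were curated, keeping only those whose protein sequence was available. Binding is given as a within-array Z-score averaged across arrays sharing a protein sequence and across linkers. Negative Z-scores can be read as non-binding.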
# [2] = tested on: Neu5Ac(a2-6)Gal(b1-4)GlcNAc
# How it was run: as §1
# [3] = tested on: Neu5Ac(a2-6)GalNAc(b1-4)GlcNAc
# How it was run: as §1
# [4] = tested on: Neu5Ac(a2-6)GlcNAc(b1-4)GlcNAc
# How it was run: as §1
# [5] = tested on: Neu5Ac(a2-8)Neu5Ac(a2-3)Gal(b1-4)GlcNAc
# How it was run: as §1
# [6] = tested on: Neu5Ac(a2-8)Neu5Ac(a2-3)Gal(b1-3)GalNAc(b1-4)[Neu5Ac(a2-8)Neu5Ac(a2-3)]Gal(b1-4)Glc
# How it was run: as §1
# [7] = tested on: Neu5Ac(a2-6)Gal(b1-4)GlcNAc(b1-3)[Neu5Ac(a2-6)Gal(b1-4)GlcNAc(b1-6)]GalNAc
# How it was run: as §1
# [8] = tested on: Neu5Ac(a2-6)Gal(b1-4)GlcNAc6S
# How it was run: as §1
# Neu5Ac(a2-6)Gal = tested on: Neu5Ac(a2-6)Gal
# How it was run: as §1
# [9] = tested on: Neu5Ac(a2-8)Neu5Ac(a2-3)Gal(b1-3)GalNAc(b1-4)[Neu5Ac(a2-3)]Gal(b1-4)Glc
# How it was run: as §1
substance,measurement,setting,value
Epa22,glycan array binding signal (z-score),[1],0.104
same,glycan array binding signal (z-score),[2],-0.607
same,glycan array binding signal (z-score),[3],-0.394
same,glycan array binding signal (z-score),[4],-0.046
"SpGH101 (Streptococcus pneumoniae), Q8DR60",glycan array binding signal (z-score),[2],-0.172
LcI (Legionella pneumophila),glycan array binding signal (z-score),[3],-0.669
"MIC3-MAR1b (Eimeria tenella), B6VCV4",glycan array binding signal (z-score),[1],1.38
AgI/IIC123-GFP (Streptococcus mutans),glycan array binding signal (z-score),[5],-0.506
"BambL (Burhholderia ambifaria), Q0B4G1",glycan array binding signal (z-score),[6],-0.308
AgI/II Vhelical-GFP (Streptococcus mutans),glycan array binding signal (z-score),[7],-0.298
same,glycan array binding signal (z-score),[8],-0.076
same,glycan array binding signal (z-score),Neu5Ac(a2-6)Gal,-0.257
same,glycan array binding signal (z-score),[9],-0.253
"MIC3-MAR5 (Eimeria tenella), B6VCV4",glycan array binding signal (z-score),[9],3.86
Actinohivin (Actinomycete K97),glycan array binding signal (z-score),[8],-0.199
same,glycan array binding signal (z-score),[3],-0.197
same,glycan array binding signal (z-score),Neu5Ac(a2-6)Gal,-0.147
